Sampled rows, rich in hits. Any-hit rate of the full collection: about 0.56%.
KinaseGlo FLuc: Kinase-Glo luciferase inhibition (counter-screen); Kinase-Glo luciferase, ATP luminescence, 8 min; Potency, µM (highest dose often 38.3 µM), without a hit: at the highest dose activity change, negative = inhibition, hits mostly inhibitors; 0.28% of 200,000 active; AID 1379; note: potency is the fitted concentration of half-maximal effect; % is set by controls: 0 for no effect and ±100 for the full control effect; nearly all actives have a fitted effect of over 60% in size
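Substrate mix (final 50 mM imidazole pH 7.2, 50 mM KCl, 7 mM MgCl2, 10 uM ATP, 0.01% Tween 20, 0.05% BSA) plus pin-tool compound, then Kinase-Glo detection mix; 8 min ambient, luminescence read.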
CBFb RUNX1 block: CBF-beta/RUNX1 interaction disruption | Q01196+Q13951 | AlphaScreen CBFb-His/RUNX1-biotin binding, biochemical | Potency, µM (series often up to 59.8 µM), inactives show at the highest dose activity, negative = inhibition, usual class: inhibitors | 230,000 tested, under 10 active; note: % of control where 0% means no effect
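Room-temperature protein-protein interaction test with 30 nM each of His-tagged CBF-beta and biotinylated RUNX1, 15 min with compound, then 90 min with nickel plus streptavidin beads. Signal read in AlphaScreen mode.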
PKM2 activator: increases activity of human pyruvate kinase M2; 0.34% of 260,000 active; Potency, µM (series often up to 57.5 µM), without a hit: at the highest dose activation, usual class: activators; purified PKM2, Kinase-Glo ATP luminescence, activation; response scale: 0% is enzyme alone, no compound; note: potency is the fitted concentration of half-maximal effect; % is set by controls: 0 for no effect and ±100 for the full control effect; nearly all actives have a fitted effect of over 55% in size
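Purified hPK-M2 (>95% pure) converted ADP (0.1 mM final) to ATP with 0.5 mM PEP in 50 mM imidazole pH7.2, KCl, MgCl2, Tween 20, BSA; 1 h at room temperature. ATP detected by Kinase-Glo luminescence.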
Tb PFK block: inhibitors of T. brucei phosphofructokinase; O15648; T. brucei PFK, ADP-Glo luminescence; Potency, µM (top dose mostly 57.5 µM), without a hit: top-dose activity, negative = inhibition, hits mostly inhibitors; 0.17% of 330,000 active; AID 485367;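 note: potency is the fitted concentration of half-maximal effect; 0% = uninhibited 1x PFK enzyme wells and -100% = no-enzyme wells; nearly all actives have a fitted effect of over 60% in size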
Target sequence (O15648 whole entry, looked up): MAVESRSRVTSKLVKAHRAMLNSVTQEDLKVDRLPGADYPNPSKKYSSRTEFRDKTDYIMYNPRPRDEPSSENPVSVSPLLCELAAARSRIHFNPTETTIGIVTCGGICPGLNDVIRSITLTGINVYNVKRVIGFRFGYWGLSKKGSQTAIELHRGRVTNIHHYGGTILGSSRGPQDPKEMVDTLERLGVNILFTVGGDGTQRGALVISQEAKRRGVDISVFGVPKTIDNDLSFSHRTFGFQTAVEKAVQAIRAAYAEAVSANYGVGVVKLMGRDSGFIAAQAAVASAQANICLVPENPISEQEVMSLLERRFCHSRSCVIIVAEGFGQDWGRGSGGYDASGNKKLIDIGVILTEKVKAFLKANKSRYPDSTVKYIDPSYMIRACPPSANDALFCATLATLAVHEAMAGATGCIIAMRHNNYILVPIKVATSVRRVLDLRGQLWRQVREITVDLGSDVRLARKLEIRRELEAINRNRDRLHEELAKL
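ADP-Glo luminescence quantified ADP after 45 min at room temperature, with 1.25 nM T. brucei PFK, 0.1 mM ATP and 0.5 mM fructose-6-phosphate in pH 8.0 TEA buffer. qHTS titrations up to 57 µM; curves classified by quality.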
GALK inh: inhibitors of human galactokinase; P51570; Purified GALK, Kinase-Glo residual ATP luminescence; Potency, µM (top dose mostly 57.5 µM), without a hit: at the highest dose activity change, negative = inhibition, hits mostly inhibitors; 0.007% of 270,000 active; note: potency is the fitted concentration of half-maximal effect; % is set by controls: 0 for no effect and ±100 for the full control effect
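Luminescence from leftover ATP (Ultra-Glo luciferase/luciferin) served as read-out after a 1 h room-temperature reaction of 5 nM GALK with 35 uM ATP and 100 uM galactose.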
HeLa tox: reduces HeLa cell viability in PKM2 activator counter-screen | shares compounds with PKM2 activator | HeLa viability, CellTiter-Glo ATP luminescence, 24 h | activity change, negative = cytotoxicity, % at 57.5 µM | 230 tested, under 10 active; note: % of control where 0% means no effect
Numbers without * were called inactive; ? = inconclusive; . = no result shown; [ ] = dose if it differs, or a comment. Calls come from the whole dose curve; as a rule, active = well fitted curve in the direction sought with a large enough effect; inconclusive = small, poorly fitted or top-dose-only effect, or another doubt; inactive = no such curve, though single readings can be large; an effect the other way counts as inactive or inconclusive.

SMILES | KinaseGlo FLuc | CBFb RUNX1 block | PKM2 activator | Tb PFK block | GALK inh | others
Cn1c2ccsc2c2ncn(Cc3ccccc3F)c(=O)c21 | . | . | . | 6% | . | HeLa tox=?
COC(=O)N/N=C/c1ccc(-c2cccc(Cl)c2)o1 | 1% | 8% | -17% | -4% | 0%
CSc1nc(N)nc(SCC(=O)Nc2cccc(F)c2)c1C#N | 2% | -3% | 1.4µM* | -10% | -2%
Cc1ccc2c(c1)cc(CN(Cc1ccco1)C(=O)N1CCOCC1)c1nnnn12 | 2% | 0% | -2% | -3% | 5%
COc1cc(/C=C2\SC(=O)N(c3cccc(Cl)c3)C2=O)cc([N+](=O)[O-])c1O | -1% | 0% | 7.9µM* | -7% | 5%
O=C(NCc1cccs1)C1CCN(S(=O)(=O)c2ccc(Br)s2)CC1 | -1% | -1% | 27% | 2% | -1%
O=C(C1CCC1)N1CCc2cc(S(=O)(=O)Nc3ccc4c(c3)OCO4)ccc21 | -1% | 1% | 2.8µM* | -2% | 1% | HeLa tox=-27
c1ccc2c(SCc3cn4ccccc4n3)nncc2c1 | -3% | 5% | 4.5µM* | 28% | 2% | HeLa tox=-13
Cc1cc2c(s1)c1cnn(Cc3ccccc3F)c(=O)c1n2C(C)C | . | . | . | . | . | HeLa tox=-11
CN(C)c1ccc(N/C=C/C(=O)c2ccccc2)cc1 | 4µM* | 7% | -53% | -9% | 11%
O=S(=O)(NC1CCN(S(=O)(=O)c2c(F)cccc2F)CC1)c1ccc2c(c1)OCCO2 | . | . | . | 5% | . | HeLa tox=-29
COc1ccccc1/C=N/Nc1nncc2ccccc12 | -21% | 0% | -3% | 8% | -5%
CCCN1C=CC(=C2C(=O)c3ccccc3C2=O)C=C1 | 4.5µM* | 0% | -54% | -20% | 8%
CCCCC[C@H](O)/C=C/[C@H]1C=CC(=O)[C@@H]1C/C=C\CCCC(=O)O | -6% | -4% | -5% | 30µM* | .
c1ccc2[nH]c(CSc3nnc(-c4ccncc4)o3)nc2c1 | -1% | 5% | 1.8µM* | -6% | 3% | HeLa tox=-1
Cc1cc2c(s1)c1cnn(Cc3c(F)c(F)cc(F)c3F)c(=O)c1n2C | . | . | . | . | . | HeLa tox=3
Cc1ccc(CCC(=O)NCc2ccccc2)o1 | . | . | 0%[11.5 µM] | -1% | -6%
COc1ccc(NC(=O)c2nc3ccccc3s2)cc1 | 8.9µM* | 5% | -40% | 0% | .
CC[C@H](C)[C@H](NC(=O)[C@H](CCCNC(=N)N)NC(=O)[C@@H](NC(=O)[C@H](CCCNC(=N)N)NC(=O)[C@H](CCCCN)NC(=O)[C@H](CCCNC(=N)N)NC(=O)[C@@H](NC(=O)[C@H](CC(N)=O)NC(=O)[C@@H](N)CS)[C@@H](C)O)[C@@H](C)CC)C(=O)N[C@@H](CCC(N)=O)C(=O)N[C@@H](CCCNC(=N)N)C(=O)NCC(=O)N1CCC[C@H]1C(=O)NCC(=O)N[C@@H](CCCNC(=N)N)C(=O)N[C@@H](C)C(=O)N[C@@H](Cc1ccccc1)C(=O)N[C@H](C(=O)N[C@H](C(=O)N[C@H](C(=O)NCC(=O)N[C@@H](CCCCN)C(=O)O)[C@@H](C)CC)[C@@H](C)O)C(C)C | . | 12% | . | . | .
Cc1cc(NC(=O)CSc2ccc(-c3ccc(F)cc3)nn2)no1 | -2% | 2% | 7.1µM* | 2% | 5%
O=C(c1ccc(Nc2nccc(-c3cc4ccccc4s3)n2)cc1)N1CCC(N2CCCC2)CC1 | . | -22% | . | . | .
NCCCc1c(-c2ccccc2)nc(N)[nH]c1=O | -1%[7.66 µM] | . | . | . | .
COc1cc(NS(=O)(=O)c2cc3c(cc2C)NC(=O)CO3)cc(OC)c1 | . | . | 7.1µM* | 1% | .
COC(=O)/C(C#N)=C/c1ccc(-c2ccc(S(N)(=O)=O)cc2)o1 | . | 8% | 8% | 6% | 0%
COc1cc(/C=N/NC(=O)c2cc(-c3ccccc3)n[nH]2)cc(OC)c1OC | -2% | . | . | . | .
SMILES | KinaseGlo FLuc | CBFb RUNX1 block | PKM2 activator | Tb PFK block | GALK inh | others
Cc1cc2c(cc1S(=O)(=O)Nc1cccc(C)c1C)OCC(=O)N2 | . | . | ? | 1% | .
O=C(Nc1ccccc1C(=O)N/N=C/c1ccncc1)c1ccccc1 | 1.8µM* | 6% | -84% | -16% | 19%
COc1c(-c2coc3cc4c(cc3c2=O)CC(O)C(C)(C)O4)ccc2c1C=CC(C)(C)O2 (stereo not given) | -2% | 19% | . | . | .
C=CC1=C2C=C(C3CC3)N(Cc3ccccc3)C=C2C(=O)C(C)(OC(=O)c2ccco2)C1=O (stereo not given) | -2%[7.66 µM] | -5%[13.1 µM] | 0%[11.5 µM] | . | .
CC(=O)c1cc2c(s1)c1cnn(Cc3ccccc3F)c(=O)c1n2C | . | . | . | . | . | HeLa tox=-1
Cn1c2ccccc2c2nnc(SC3CCOC3=O)nc21 (stereo not given) | -5% | ? | 14µM* | -3% | -2% | HeLa tox=2
O=c1c2ccc(Cl)cc2[nH]c(=S)n1Cc1cccnc1 | -2% | 0% | 3.2µM* | 2% | -3% | HeLa tox=3
CC(C)(C)c1ccc(S(=O)(=O)Nc2ccc3c(c2)COC3=O)cc1 | -1% | 11% | -3% | -6% | -1%
O=C1CCCC2=C1C1(CCCCC1)N=C(Nc1nc3ccccc3o1)N2 | 3% | 1% | 2% | -3% | 22µM*
O=C(NCc1ccc2c(c1)OCO2)c1ccc(NS(=O)(=O)c2ccc3c(c2)OCCO3)cc1 | 0% | -9% | 4.5µM* | 0% | -3% | HeLa tox=1
Cc1cc(C)n(-c2nc3ccccc3nc2N2CCN(S(=O)(=O)c3ccc4ccccc4c3)CC2)n1 | -3% | 5% | 2% | -3% | 3%
C[C@H]1CN(S(=O)(=O)c2c(F)cccc2F)CCN1S(=O)(=O)c1ccc2c(c1)OCCO2 | . | . | . | 1% | . | HeLa tox=0
Cc1ccc2cc(CN(Cc3ccco3)C(=O)c3ccco3)c3nnnn3c2c1 | . | . | 16µM* | -5% | 2%
COc1cccc(S(=O)(=O)Nc2ccc(C(=O)N3CCN(C(=O)c4ccco4)CC3)cc2)c1 | -1% | -14% | 1.4µM* | -4% | -1% | HeLa tox=-2
O=c1c(Cc2ccc(Cl)cc2)c(O)ccn1Cc1ccncc1 | 1% | 7% | 8.9µM* | 9% | 1% | HeLa tox=-3
CCCCNc1c(CN)cnc2cc(Cl)ccc12 | -4%[7.66 µM] | . | . | . | .
O=C1CN(S(=O)(=O)c2c(F)cccc2F)CCN1S(=O)(=O)c1ccc2c(c1)OCCO2 | . | . | . | . | . | HeLa tox=0
OCc1cc2c(cn1)[nH]c1ccccc12 | . | -2% | . | . | .
Cc1cc2c(s1)c1cnn(Cc3cccc(Cn4ncc5c6sc(C)cc6n(C)c5c4=O)c3F)c(=O)c1n2C | . | . | . | . | . | HeLa tox=6
O=c1[nH]c(CN2CCN(c3ccc(O)cc3)CC2)nc2scc(-c3ccc(Cl)cc3)c12 | 6% | -5% | 2.8µM* | -6% | -3% | HeLa tox=-7
CNC(=O)NC(=O)CSc1ncc(C(F)(F)F)cc1Cl | 0% | -8% | 0.4µM* | -4% | 0% | HeLa tox=0
COc1cc(C2C3=C(CCCC3=O)Nc3c2c(C)nn3-c2cccc(C)c2)cc(OC)c1O (stereo not given) | . | ? | 7.1µM* | 0% | -1% | HeLa tox=?
COc1cccc(-c2nn(C)c3sc(C(=O)NCc4ccc(C)o4)cc23)c1 | 16% | 4% | 2.5µM* | -18% | 0% | HeLa tox=?
Cc1c2cnn(CC(=O)N3CCOCC3)c(=O)c2c(C)n1Cc1ccccc1F | . | . | 0% | 1% | .
c1ccc(Cn2nnc3c(N4CCCC4)ncnc32)cc1 | -1% | 3% | 16µM* | 2% | 9%
COc1ccc(Cn2ncc3c4sc(C)cc4n(C)c3c2=O)cc1 | . | . | . | . | . | HeLa tox=3
Cc1ccc(CNC(=O)CCS(=O)(=O)c2cc(Br)cc3c2N(C(=O)C2CC2)CC3)o1 | 4% | 3% | 7.9µM* | -17% | 2%
